{"source": "the supplement of paper PMC8728848", "binders": {"B1": {"name": "FliC (Clostridium difficile) (protein)", "chain": "MRVNTNVSALIANNQMGRNVNGQSKSMEKLSSGVRIKRAADDAAGLAISEKMRAQIKGLDQAGRNVQDGISVVQTAEGSLEETGNILQRMRTLSLQSANEINNTEEREKIADELTQLKDEIERISSSTEFNGKKLLDGTSSTIRLQVGASYGTNVSGTSNNNNEIKIQLVNTASIMASAGITTASIGSMKAGGTTGTDAAKTMVSSLDAALKSLNSSRAKLGAQQNRLESTQNNLNNTLENVTAAESRIRDTDVASEMVNLSKMNILVQASQSMLAQANQQPQGVLQLLG"}}, "assay_in_all_cases": "glycan array binding signal (z-score within array); higher = stronger binding", "conditions_in_all_cases": "glycan notation: IUPAC condensed, linker removed", "key": {"[1]": {"target": "Fuc(a1-2)Gal(b1-3)GalNAc(a1-3)[Fuc(a1-2)]Gal(b1-4)Glc", "summary_of_the_method": "(§1)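 Negative Z-scores can be read as non-binding. The Z-score is calculated within each array and then averaged across arrays of one protein sequence at different concentrations or buffers and across linkers. Arrays, 3228 in all, were curated from the Consortium for Functional Glycomics database and kept only where the protein sequence was available.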"}, "[2]": {"target": "Fuc(a1-2)Gal(b1-3)[Fuc(a1-4)]GlcNAc(b1-2)Man(a1-3)[Fuc(a1-2)Gal(b1-3)[Fuc(a1-4)]GlcNAc(b1-2)Man(a1-3)]Man(b1-4)GlcNAc(b1-4)GlcNAc", "summary_of_the_method": "as §1"}, "[3]": {"target": "Fuc(a1-2)Gal(b1-4)GlcNAc(b1-3)Gal(b1-4)GlcNAc(b1-2)Man(a1-3)[Fuc(a1-2)Gal(b1-4)GlcNAc(b1-3)Gal(b1-4)GlcNAc(b1-2)Man(a1-6)]Man(b1-4)GlcNAc(b1-4)GlcNAc", "summary_of_the_method": "as §1"}, "[4]": {"target": "Fuc(a1-2)Gal(b1-4)[Fuc(a1-3)]GlcNAc(b1-2)[Fuc(a1-2)Gal(b1-4)[Fuc(a1-3)]GlcNAc(b1-4)]Man(a1-3)[Fuc(a1-2)Gal(b1-4)[Fuc(a1-3)]GlcNAc(b1-2)Man(a1-6)]Man(b1-4)GlcNAc(b1-4)GlcNAc", "summary_of_the_method": "as §1"}, "[5]": {"target": "Fuc(a1-2)Gal6S(b1-3)GlcNAc6S", "summary_of_the_method": "as §1"}, "[6]": {"target": "Fuc(a1-2)[Gal(a1-3)]Gal", "summary_of_the_method": "as §1"}, "[7]": {"target": "Fuc(a1-2)[Gal(a1-3)]Gal(b1-3)GlcNAc(b1-3)GalNAc", "summary_of_the_method": "as §1"}, "[8]": {"target": "Fuc(a1-2)[GalNAc(a1-3)]Gal(b1-3)GlcNAc(b1-2)Man(a1-3)[Fuc(a1-2)[GalNAc(a1-3)]Gal(b1-3)GlcNAc(b1-2)Man(a1-6)]Man(b1-4)GlcNAc(b1-4)[Fuc(a1-6)]GlcNAc", "summary_of_the_method": "as §1"}, "[9]": {"target": "Fuc(a1-2)[GalNAc(a1-3)]Gal(b1-3)GlcNAc(b1-6)GalNAc", "summary_of_the_method": "as §1"}, "[10]": {"target": "Fuc(a1-2)[GalNAc(a1-4)]Gal(b1-4)GlcNAc", "summary_of_the_method": "as §1"}, "[11]": {"target": "Fuc(a1-3)[Gal(b1-4)]GlcNAc(b1-3)Gal(b1-4)[Fuc(a1-3)]GlcNAc(b1-3)Gal(b1-4)[Fuc(a1-3)]GlcNAc", "summary_of_the_method": "as §1"}, "[12]": {"target": "Gal(a1-3)Fuc(a1-2)Gal(b1-4)GlcNAc(b1-3)[Gal(a1-3)Fuc(a1-2)Gal(b1-4)GlcNAc(b1-6)]GalNAc", "summary_of_the_method": "as §1"}, "[13]": {"target": "Gal(a1-3)Gal(b1-3)GlcNAc", "summary_of_the_method": "as §1"}, "[14]": {"target": "Gal(a1-3)Gal(b1-4)GlcNAc(b1-2)Man(a1-3)[Gal(a1-3)Gal(b1-4)GlcNAc(b1-2)Man(a1-6)]Man(b1-4)GlcNAc(b1-4)GlcNAc", "summary_of_the_method": "as §1"}, "[15]": {"target": "Gal(a1-4)Gal(b1-3)GlcNAc(b1-2)Man(a1-3)[Gal(a1-4)Gal(b1-3)GlcNAc(b1-2)Man(a1-6)]Man(b1-4)GlcNAc(b1-4)GlcNAc", "summary_of_the_method": "as §1"}, "[16]": {"target": "Gal(a1-4)Gal(b1-4)GlcNAc(b1-3)Gal(b1-4)Glc", "summary_of_the_method": "as §1"}, "[17]": {"target": "Gal(b1-3)GlcNAc(a1-6)Gal(b1-4)GlcNAc", "summary_of_the_method": "as §1"}, "[18]": {"target": "Gal(b1-3)GlcNAc6S", "summary_of_the_method": "as §1"}, "[19]": {"target": "Gal(b1-3)[Neu5Ac(a2-6)]GlcNAc(b1-4)Gal(b1-4)Glc", "summary_of_the_method": "as §1"}, "[20]": {"target": "Gal(b1-4)GlcNAc(b1-2)Man(a1-3)Man(b1-4)GlcNAc(b1-4)GlcNAc", "summary_of_the_method": "as §1"}, "[21]": {"target": "Gal(b1-4)GlcNAc(b1-2)Man(a1-3)[Gal(b1-4)GlcNAc(b1-2)Man(a1-6)]Man(b1-4)GlcNAc(b1-4)GlcNAc", "summary_of_the_method": "as §1"}, "[22]": {"target": "Gal(b1-4)GlcNAc(b1-2)[Gal(b1-4)GlcNAc(b1-4)]Man(a1-3)[GlcNAc(b1-4)][Gal(b1-4)GlcNAc(b1-2)Man(a1-6)]Man(b1-4)GlcNAc(b1-4)GlcNAc", "summary_of_the_method": "as §1"}, "[23]": {"target": "Gal(b1-4)GlcNAc(b1-2)[Gal(b1-4)GlcNAc(b1-6)]Man(a1-6)[Gal(b1-4)GlcNAc(b1-2)Man(a1-3)]Man(b1-4)GlcNAc(b1-4)[Fuc(a1-6)]GlcNAc", "summary_of_the_method": "as §1"}, "[24]": {"target": "Gal(b1-4)GlcNAc(b1-3)Gal(b1-4)GlcNAc(b1-2)Man(a1-3)[Gal(b1-4)GlcNAc(b1-3)Gal(b1-4)GlcNAc(b1-2)Man(a1-6)]Man(b1-4)GlcNAc(b1-4)[Fuc(a1-6)]GlcNAc", "summary_of_the_method": "as §1"}, "[25]": {"target": "Gal(b1-4)GlcNAc(b1-3)Gal(b1-4)GlcNAc(b1-3)Gal(b1-4)GlcNAc(b1-2)Man(a1-3)[Gal(b1-4)GlcNAc(b1-3)Gal(b1-4)GlcNAc(b1-3)Gal(b1-4)GlcNAc(b1-2)Man(a1-6)]Man(b1-4)GlcNAc(b1-4)GlcNAc", "summary_of_the_method": "as §1"}, "[26]": {"target": "Gal(b1-4)GlcNAc(b1-3)Gal(b1-4)GlcNAc(b1-3)[Gal(b1-4)GlcNAc(b1-3)Gal(b1-4)GlcNAc(b1-6)]GalNAc", "summary_of_the_method": "as §1"}, "[27]": {"target": "Gal(b1-6)Gal", "summary_of_the_method": "as §1"}, "[28]": {"target": "Gal3S(b1-4)Glc", "summary_of_the_method": "as §1"}, "[29]": {"target": "Gal4S6S(b1-4)GlcNAc", "summary_of_the_method": "as §1"}}, "note": "This is one part of a sample in which the strongest signals are shown more often than they occur.", "data": [{"binder": "B1", "values": [{"measurement": "glycan array binding signal (z-score)", "setting": "[1]", "value": 0.883}, {"measurement": "glycan array binding signal (z-score)", "setting": "[2]", "value": 0.721}, {"measurement": "glycan array binding signal (z-score)", "setting": "[3]", "value": 0.257}, {"measurement": "glycan array binding signal (z-score)", "setting": "[4]", "value": 0.298}, {"measurement": "glycan array binding signal (z-score)", "setting": "[5]", "value": 0.013}, {"measurement": "glycan array binding signal (z-score)", "setting": "[6]", "value": 0.187}, {"measurement": "glycan array binding signal (z-score)", "setting": "[7]", "value": 0.173}, {"measurement": "glycan array binding signal (z-score)", "setting": "[8]", "value": 1.26}, {"measurement": "glycan array binding signal (z-score)", "setting": "[9]", "value": -0.176}, {"measurement": "glycan array binding signal (z-score)", "setting": "[10]", "value": -0.165}, {"measurement": "glycan array binding signal (z-score)", "setting": "[11]", "value": -0.069}, {"measurement": "glycan array binding signal (z-score)", "setting": "[12]", "value": -0.356}, {"measurement": "glycan array binding signal (z-score)", "setting": "[13]", "value": 4.21}, {"measurement": "glycan array binding signal (z-score)", "setting": "[14]", "value": 8.29}, {"measurement": "glycan array binding signal (z-score)", "setting": "[15]", "value": 4.1}, {"measurement": "glycan array binding signal (z-score)", "setting": "[16]", "value": 0.243}, {"measurement": "glycan array binding signal (z-score)", "setting": "[17]", "value": -0.584}, {"measurement": "glycan array binding signal (z-score)", "setting": "[18]", "value": -0.373}, {"measurement": "glycan array binding signal (z-score)", "setting": "[19]", "value": -0.467}, {"measurement": "glycan array binding signal (z-score)", "setting": "[20]", "value": -0.407}, {"measurement": "glycan array binding signal (z-score)", "setting": "[21]", "value": 0.049}, {"measurement": "glycan array binding signal (z-score)", "setting": "[22]", "value": -0.113}, {"measurement": "glycan array binding signal (z-score)", "setting": "[23]", "value": 0.28}, {"measurement": "glycan array binding signal (z-score)", "setting": "[24]", "value": 2.39}, {"measurement": "glycan array binding signal (z-score)", "setting": "[25]", "value": 2.15}, {"measurement": "glycan array binding signal (z-score)", "setting": "[26]", "value": 2.33}, {"measurement": "glycan array binding signal (z-score)", "setting": "[27]", "value": 0.447}, {"measurement": "glycan array binding signal (z-score)", "setting": "[28]", "value": -0.03}, {"measurement": "glycan array binding signal (z-score)", "setting": "[29]", "value": -0.316}]}]}
